Bioassay records from PubChem BioAssay.
Most compounds without a hit are left out; they make up all but 21% or so of the library.
Shiga toxin inh = inhibitors of Shiga toxin in Vero cells. inhibition, % at 38.7 µM. Vero cells, Shiga toxin protein synthesis inhibition reporter. AID 2315. actives 9.2% (n = 290,000); in the data active = inhibition mostly above about 28%, no sharp cut-off; inactive = mostly below about 43%
NS1 function inh = influenza NS1 inhibition; AID 2326; Potency, µM (titrated, usually from 46.1 µM); actives 0.4% (n = 270,000); calls by dose curve; also: actives are rising curves; nearly all actives have a fitted effect of over 50% in size
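Growth recovery, yeast-based: influenza A NS1 expressed in S. cerevisiae causes slow growth, and suppressors are detected by OD600. The parent strain without NS1 is used as positive control.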
Sm TGR block = inhibitors of Schistosoma mansoni thioredoxin glutathione reductase; purified TGR, DTNB reduction, TNB absorbance 405 nm; Potency, µM (highest dose often 114 µM), most hits filed as inhibitors; actives 3% (n = 360,000); AID 485364; also: nearly all actives have a fitted effect of over 60% in size
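Kinetic colorimetric format: TGR-catalysed, NADPH-driven DTNB reduction monitored via TNB absorbance. Enzyme dispensed at 20 nM; compound exposure 15 min at room temperature before reaction start.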
Pf growth 48h = P. falciparum growth inhibition at 48 hours (one generation); actives 5.9% (n = 310,000); P. falciparum luciferase growth in erythrocytes, 48 h; Potency, µM (highest dose often 28.7 µM), usual class: inhibitors; AID 504832
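Here the parasites carry a stable luciferase gene and grow inside erythrocytes in Albumax-based RPMI medium with compound for one erythrocytic cycle. Activity is scored as loss of luminescent signal.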
CHX counter = counter-screen hit for Shiga toxin inhibitors, cycloheximide. actives 12% (n = 300,000). max response, %. AID 2314. cell reporter, cycloheximide protein synthesis inhibition counterscreen; in the data active = max response mostly above about 13%, no sharp cut-off; inactive = mostly below about 14%; also: read at 38.3 µM for the half of the compounds with a filed dose
Pf growth 96h = inhibits malaria parasite growth, 96 h. P. falciparum luciferase reporter growth, 96 h. Potency, µM (series often up to 28.7 µM), hits mostly inhibitors. actives 6.9% (n = 320,000). AID 504834
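Parasite growth measured via integrated firefly luciferase reporter in P. falciparum. Infected erythrocytes at 2% hematocrit, 0.05% parasitemia final were treated 96 hours at 37 C under 5% CO2, and luminescence was read.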
Numbers stand for hits; . = inactive; ? = inconclusive; / = no result shown; + = active, no number; [ ] = another dose, or the depositor's remark. Unless noted, calls follow the shape of the dose curve; as a rule, active = well fitted curve in the direction sought with a large enough effect; inconclusive = small, poorly fitted or top-dose-only effect, or another doubt; inactive = no such curve, though single readings can be large; an effect the other way counts as inactive or inconclusive.

SMILES	Shiga toxin inh	NS1 function inh	Sm TGR block	Pf growth 48h	CHX counter	Pf growth 96h
CCC12CN3CC(C)(CN(C1)C3c1c(C)n(C)c3ccccc13)C2=O (configuration not stated)	/	/	.	/	/	/
O=C1CC(N2CC=C(c3ccc(F)cc3)CC2)C(=O)N1c1ccc(F)cc1 (configuration not stated)	.	.	14µM	.	.	.
Cc1cc(C(=O)Nc2cnc3ccccc3c2)ccc1[N+](=O)[O-]	131	/	.	.	53	.[5.75 µM]
O=C(Nc1ccccn1)c1nc(-c2ccccc2)n(-c2ccccc2)n1	.	.	.	.	.	?
O=C(O)Cn1nc(-c2ccccc2)c2ccccc21	/	.	/	/	/	/
O=C(OCC(=O)N1CCOCC1)c1ccc(Cl)cc1[N+](=O)[O-]	47	.	.	.	24	.
N[C@@H](Cc1c[nH]c2ccccc12)C(=O)O	.	.	14.1µM	.	.	?
O=C(NCc1ccc2c(c1)OCO2)NC12CC3CC(CC(C3)C1)C2	.	/	.	?	.	.
O=C1/C(=C\c2ccc(O)cc2)SC(=S)N1c1cccnc1	.	.	.	.	.	.
CCOc1ccc(-c2nc3scc(-c4cccs4)c3c(=O)[nH]2)cc1	.	/	.	.	.	.
O=C(Nc1cnc2ccccc2c1)c1ccco1	68	.	.	.	33	.
CCOc1cc2[nH]c(=O)n(CC3CCC(C(=O)NC(C)CC)CC3)c(=O)c2cc1OCC (configuration not stated)	/	.	/	/	/	/
Cn1nc(C(=O)Nc2cccc(S(=O)(=O)N3CCCCC3)c2)c2ccccc2c1=O	/	/	.	?	/	9.3µM
CC(=O)N1c2c(cc(Br)cc2S(=O)(=O)N2CCN(c3ccccc3)CC2)CC1C (configuration not stated)	/	/	.	/	/	/
O=C1c2ccccc2-c2onc3ccc(NCc4ccco4)c1c23	.	.	11µM	.	13	.
COc1ccc(-n2nc(C)cc2N)cc1	.	.	.	.	.	.
O=C(Nc1nc2ccc(Cl)cc2s1)[C@@H]1CCCN1C(=O)c1cccs1	81	.	.	.	82	?
CCCCCc1cc(=O)oc2c(C(CCN3CCN(c4ccccc4)CC3)c3ccc4c(c3)OCO4)c(OC)cc(OC)c12 (configuration not stated)	.	?	.	7.4µM	.	5.2µM
OCC(Cc1ccccc1)Nc1c2ccccc2nc2ccccc12 (configuration not stated)	.	.	.	2.6µM	.	?
Nc1ncc([N+](=O)[O-])cc1Br	.	.	.	.	.	.
Cc1ccn2cc(-c3ccc(S(=O)(=O)N4CCOCC4)cc3)nc2c1	.	?	.	.	48.1	.
Cn1nnnc1SCC(=O)N1CCN(S(=O)(=O)c2ccc(Cl)cc2)CC1	.	.	.	.	.	.
Cc1ccccc1Nc1nc(N)nc(COC(=O)c2ccc(O)cc2)n1	.	.	.	?	20	2.6µM
Cc1ccc(C(=O)NC(C#N)=C(Cl)Cl)cc1	.	.	/	.	.	.
COCCNC(=O)c1cc(Br)ccc1Cl	.	.	.	.	.	.
SMILES	Shiga toxin inh	NS1 function inh	Sm TGR block	Pf growth 48h	CHX counter	Pf growth 96h
Cn1c(NC(=O)c2cccnc2)nc2ccccc21	+	.	.	?	38	.
Nc1nc2c(nc(SCc3ccccc3Br)n2[C@@H]2O[C@H](CO)[C@@H](O)[C@H]2O)c(=O)[nH]1	.	.	.	.[0.00184 µM]	.	.
COc1ccc([N+](=O)[O-])cc1N(CC1CO1)S(=O)(=O)c1ccc(C)cc1 (configuration not stated)	.	.	.	.	.	.
Cc1ccc2[nH]c(=O)c(C(c3nnnn3C3CCCC3)N(Cc3cccnc3)Cc3ccco3)cc2c1 (configuration not stated)	.	.	.	?	.	/
O=C(CCl)N(c1ccccc1)C1CCCCC1	.	/	3.2µM	10µM	.	13µM
c1ccc(Sc2cccc3ccccc23)c(CNC2=NCCN2)c1	.	.	.	1.2µM	.	0.93µM
Cc1ccc(CN=c2c([N+](=O)[O-])nn(-c3ccc(Cl)cc3)n2O)cc1	.	.	.	.	43.7	3.29µM
COc1cc(OC)c(NC(=O)c2c(C)oc3ncn(C)c(=O)c23)cc1Cl	/	/	.	/	/	/
CCCCc1ccc(NC(=O)c2cc3c(=O)n4ccccc4nc3s2)cc1	/	/	.	/	/	/
CC(C)(C)c1cc(CCC(=O)N2CCCC2)cc(C(C)(C)C)c1O	.	.	.	.	.	.
COc1ccccc1N1CCN(C(=O)c2ccc3c(=O)n(Cc4ccc5c(c4)OCO5)c(=O)[nH]c3c2)CC1	.	.	.	1.47µM	.	?
Cn1c(Cc2cccc3ccccc23)nnc1SCc1ccc([N+](=O)[O-])cc1	.	.	.	.	.	?
Cc1ccc(C)c(NC(=O)CN(C)C(=O)c2oc3c(Cl)cccc3c2C)c1	/	/	.	4.1µM	/	2.9µM
O=C(CSc1cn(CCNC(=O)c2cccs2)c2ccccc12)NCc1ccccc1	.	.	.	?	11	.
CC(C)C/C=C1\CCc2c([nH]c3ccccc23)C1=O	88.4	.	.	.	45.9	.
CC(C)(C)OC(=O)NCCCC[C@H](NC(=O)c1nc[nH]c1C(=O)NC1CCN(C(=O)OC(C)(C)C)CC1)C(=O)OC(C)(C)C	.	.	.	2.08µM	.	2.33µM
Cc1cccc([C@@H]2[C@@H]3C(=O)N(Cc4ccccc4)C(=O)[C@@H]3[C@]3(CC(C)C)C(=O)N(c4cccc(Br)c4)C(=O)N23)c1	.	.	.	?	.	?
Cc1cccc2cc(C(c3nnnn3CC3CCCO3)N3CCOCC3)c(=O)[nH]c12 (configuration not stated)	.	.	.	.	.	.
O=C(CCSc1nc(-c2ccco2)cc(C(F)(F)F)n1)NCc1ccccn1	.	.	28µM	?	.	?
C=C1c2ccccc2O[C@H](C(=O)OCC)[C@@H]1CCC(C)C (tested in a mixture with another compound)	.	/	/	/	.	/
COc1ccc(Cn2c(=O)[nH]c3cc(C(=O)N4CCN(c5ccccc5F)CC4)ccc3c2=O)cc1	.	.	.	11.7µM	.	11.7µM
CCc1ccc(NC(=O)CSc2nncn2-c2cccnc2)cc1	151	.	.	.	32	.
CC(Oc1ccc(Cl)cc1Cl)C(=O)NNC(=O)c1ccncc1 (configuration not stated)	/	/	.	.	/	.
O=C(CCc1ccccc1)NCCSCc1c(F)cccc1Cl	.	.	.	.	23.2	?
C/C=C/C(=O)OCC(=O)Nc1ccc(C)c(S(=O)(=O)N(C)C)c1	.	/	45µM	.	.	.
SMILES	Shiga toxin inh	NS1 function inh	Sm TGR block	Pf growth 48h	CHX counter	Pf growth 96h
Cc1ccccc1C(=O)NC1CCN(C(=O)Nc2ccc(F)cc2)CC1	.	.	.	.	.	?
Cc1cc(C)c(OCC(=O)OC(C)C(=O)NCc2ccccc2)c(C)c1 (configuration not stated)	/	/	.	.	/	.
Cc1c(C(=O)Nc2ccccc2F)cnn1-c1ccccc1	79.8	.	.	.	57.4	.
OCCN1CCN(CC(O)COc2ccc(-c3ccccc3)cc2)CC1 (configuration not stated)	73.9	.	.	.	32.4	/
CC(CNC(=O)COc1ccc2c(c1)OCO2)c1ccccc1 (configuration not stated)	/	/	.	.	/	.
Cc1cc(C(F)(F)F)nn1CC(=O)NCc1ccco1	.	.	?	.	.	1.5µM
